{
  "source": "PubChem BioAssay (NCI)",
  "note": "This is part of a sample that, as a whole, favours compounds with a hit. Of some 83,000 tested, about 20% had one in any assay.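 For each line, cells grew in 96-well plates with the test compound present at a single concentration for 48 hours.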 Unmarked numbers belong to inactive results. Active and inactive are the calls of the source.",
  "data": [
    {"system": "MDA-MB-435 melanoma", "assay": "NCI-60 one-dose screen, 48 h (100 = growth as untreated, 0 = no growth, -100 = all killed)", "details": "10 µM unless noted", "method": "Growth inhibition of the MDA-MB-435 human Melanoma tumor cell line is measured as a screen for anti-cancer activity. Cells are grown in 96 well plates and exposed to the test compound for 48 hours. Compounds are tested at a single concentration, which is 10^-5 M for most compounds. The reported endpoint is percent growth (GI% or GIPRCNT), where numbers from 0 - 100% represent growth inhibition, and numbers from -100% - 0 represent cell death. For example, a value of 40 represents 60% growth inhibition. A value of 0 means no net growth occurred over the course of the experiment. A value of -40 indicates 40% of cells at the beginning of the experiment died by the end of the experiment. A value of -100 means all cells are dead at the end of the experiment.\nNCI-60 Human Tumor Cell Lines Screen was performed using the standard one-dose NCI protocol, which is described in more detail at https://dtp.cancer.gov/discovery_development/nci-60/default.htm.\nCompounds with GIPRCNT values below 10 were considered active. Activity score was based on GIPRCNT using the following formula: […]\nScore is 0 for GIPRCNT values of 100 or above, 50 for GIPRCNT values of 0, and 100 for GIPRCNT values of -100.", "values": [
      {"compound": "Cc1ccc2c(Cn3cc(CSc4nc5ccccc5o4)nn3)cc(=O)oc2c1", "growth": "102%"},
      {"compound": "CCOc1ccc(NC(=O)CSc2oc(-c3ccccc3)nc2S(=O)(=O)c2ccc(C)cc2)cc1", "growth": "87.4%"},
      {"compound": "N#CSc1c[nH]c2cccc(/C=C/C(=O)/C=C(/C=C/c3cccc4[nH]cc(SC#N)c34)OB(F)F)c12", "growth": "-74.7% (active)"},
      {"compound": "O=c1[nH]c(Cc2nc3ccccc3s2)nc2cc(Br)ccc12", "growth": "45.6%"},
      {"compound": "O=[N+]([O-])c1cccc(-c2nc3cc4nc5ccccc5[nH]c4cc3n2)c1", "growth": "112%"},
      {"compound": "COc1ccc(-c2cc(-c3cc(OC)c(OC)c(OC)c3)c(C#N)c(=O)n2CCCCC(=O)NO)cc1", "growth": "37.7%"},
      {"compound": "Cn1c(I)c(C#CCO[Si](C)(C)C(C)(C)C)c(=O)[nH]c1=O", "growth": "97.4%"},
      {"compound": "N#Cc1ccc(O)c(C2=NCC(c3cccc(Oc4ccccc4)c3)O2)c1", "note": "(stereo not given)", "growth": "35.2%"},
      {"compound": "S=c1sc2c(Cl)nc(-c3cccnc3)nc2n1-c1ccccc1", "growth": "41.2%"},
      {"compound": "O=c1c2cnn(-c3ccccc3)c2n2c(CN3CCOCC3)nnc2n1-c1ccccc1", "growth": "112%"},
      {"compound": "Cc1ccc(-c2nc([P+](c3ccccc3)(c3ccccc3)c3ccccc3)c(S(=O)(=O)c3ccc(C)cc3)o2)cc1", "growth": "-2.81% (active)"},
      {"compound": "O=C1c2ccc3c4c5ccc(c24)C(=O)N1CCCOCCCCOCCCNCc1ccc(cc1)CNCCCOCCCCOCCCN(C3=O)C5=O", "growth": "-95.4% (active)"},
      {"compound": "C=CC(=O)N1CCN(c2cccc(Oc3nccc(Nc4nnc(-c5ccc(Br)cc5)s4)n3)c2)CC1", "growth": "-5.55% (active)"},
      {"compound": "C=CCOC(=O)Nc1cccn([C@H](Cc2ccccc2)C(=O)NCCC(C)C)c1=O", "growth": "108%"},
      {"compound": "CCOC(=O)n1cc(-c2nonc2-c2cn(C(=O)OCC)c3ccc(Br)cc23)c2ccccc21", "growth": "99.9%"},
      {"compound": "O=S(=O)(Nc1cc(F)cc(Cl)c1)c1ccc(-c2cnc(C3CC3)o2)cc1", "growth": "1.17% (active)"},
      {"compound": "CC(C)(C)[Si](C)(C)OC1[C@@H](CNC(=O)NC(=O)NC(N)=O)O[C@@H](n2cnc3c(NC(=O)Nc4ccccc4)ncnc32)[C@H]1O[Si](C)(C)C(C)(C)C", "note": "(stereo not given in full)", "growth": "68.9%"},
      {"compound": "CCSc1nc2scc(C)c2c(=O)[nH]1", "growth": "105%"},
      {"compound": "COC(=O)[C@@H](CCCCNC(=O)[C@]12CCC(C)(C)C[C@@H]1C1=CC[C@@H]3[C@@]4(C)C/C(=C/c5ccco5)C(=O)C(C)(C)[C@@H]4CC[C@@]3(C)[C@]1(C)CC2)NC(=O)[C@]12CCC(C)(C)C[C@@H]1C1=CC[C@@H]3[C@@]4(C)C/C(=C/c5ccco5)C(=O)C(C)(C)[C@@H]4CC[C@@]3(C)[C@]1(C)CC2", "growth": "93.9%"},
      {"compound": "CC1=C2[C@@H](CC1)[C@]1(C)O[C@@](C(C)C)(C[C@H]1OC(=O)[C@H](C)O)[C@H]2OC(=O)/C=C/c1ccccc1", "growth": "94.2%"},
      {"compound": "COc1ccc(C(=O)c2cc3c(N)c(C(=O)Nc4ccc(C)cc4)sc3nc2C)cc1", "growth": "-42.9% (active)"},
      {"compound": "CC(=O)/C(=C\\c1c(-c2ccccc2)[nH]c2ccccc12)S(C)(=O)=O", "growth": "-42.7% (active)"},
      {"compound": "Cc1cc(S(=O)(=O)/N=C(\\N)n2nc(C)c(C)c2C)c(SCc2ccccc2)cc1Cl", "growth": "27%"},
      {"compound": "COc1ccc(/C=C(\\C#N)n2nnc3cc(Cl)ccc32)cc1", "growth": "-61.6% (active)"},
      {"compound": "O=S(=O)(Nc1ccc(Cl)c(C(F)(F)F)c1)c1ccc(-c2cnc(C3CC3)o2)cc1", "growth": "2.82% (active)"},
      {"compound": "CCCCCC(/C=N\\NC(=S)N/N=C/C(=C/c1ccccc1)CCCCC)=C\\c1ccccc1", "growth": "81.6%"},
      {"compound": "O=C(CSC(=S)n1cnnc1)NC(=O)c1ccccc1", "growth": "113%"},
      {"compound": "COc1c(B(O)O)cccc1-c1nc2c(F)cc3[nH]ncc3c2c2c1CCCC2", "growth": "8.04% (active)"},
      {"compound": "C[C@@H](CO)[C@@H]1CCC=C2CC[C@]3(C)[C@H](CC[C@@H]4[C@@]5(C)CCCNC(C)(C)[C@@H]5CC[C@]43C)[C@H]21", "growth": "7.57% (active)"},
      {"compound": "CCCCCCC12CCC(=O)N1CCc1cncn12", "note": "(stereo not given)", "growth": "105%"},
      {"compound": "O=C1Nc2ccccc2/C1=C/c1cccn1CCCCn1c2ccccc2c(=O)c2ccccc21", "growth": "92.7%"},
      {"compound": "CCCCCCCCCc1ccc(OCCOCCOCCOCCOCCOCCOCCOCCOCCO)cc1", "growth": "7.48% (active)"},
      {"compound": "Nc1ncnc2c1c(-c1cccc(Cl)c1)nn2CC(=O)N1CCOCC1", "growth": "104%"},
      {"compound": "COc1cc2cc(NCc3cccc(Cl)c3)nc(C)c2cc1OC", "growth": "4.19% (active)"},
      {"compound": "O=C(Nc1cccc(-c2ccc(N3CCOCC3)nn2)c1)Nc1cccc(C(F)(F)F)c1", "growth": "69.7%"},
      {"compound": "O=C1Nc2ccc(C(=O)O)cc2/C1=N/c1nnc(Sc2ccccc2)s1", "growth": "102%"},
      {"compound": "CSc1oc(C)nc1[P+](c1ccccc1)(c1ccccc1)c1ccccc1", "growth": "41%"},
      {"compound": "CCN(CC)Cc1cc(C=C2C(=O)NC(=S)NC2=O)cc(OC)c1O", "growth": "105%"},
      {"compound": "COCCNC(=O)Nc1ccc2nc(-c3cccs3)c(-c3cccs3)nc2c1", "growth": "94.1%"},
      {"compound": "Cc1ccc(C[P+](c2ccccc2)(c2ccccc2)c2ccccc2)cc1", "growth": "4.92% (active)"}
    ]}
  ]
}
